Measurements published in PubChem BioAssay (NCI).
Compounds without any hit were thinned out: in the full panel of roughly 83,000, 20% have a hit.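 The endpoint reported here, percent growth, reads 100 for growth as untreated, 0 for no net growth and -100 for all cells dead.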 Values without a mark were called inactive. Active and inactive are the calls of the source. How the source made its calls: active means growth percent below 10; inactive means the rest.

Test system: MDA-MB-468 breast
Test: NCI-60 one-dose screen, 48 h (100 = growth as untreated, 0 = no growth, -100 = all killed)
Conditions: 10 µM unless noted

Row | Compound | growth
1 | O=C1N(C[P+](c2ccccc2)(c2ccccc2)c2ccccc2)CCCN1C[P+](c1ccccc1)(c1ccccc1)c1ccccc1 | 105%
2 | COc1cc2nc(-c3ccc(C)cc3)cc(OCCCNCC3CCCO3)c2cc1OC (stereo not drawn) | 68.8%
3 | CCOC(=O)N1C/C(=C/c2ccc(OC)cc2)C(=O)/C(=C/c2ccc(OC)cc2)C1 | -28.9% (active)
4 | CCn1cc(C(=O)O)c(=O)c2cc(F)c(N3CCN(CC(=O)Nc4ccc(C(C)=O)cc4)CC3)cc21 | 108%
5 | COC(=O)c1ccc(NC2=C(Cl)C(=O)C(C)=C(C)C2=O)cc1 | -45.9% (active)
6 | CCOC(=O)c1nc(Nc2cc(C)[nH]n2)c2ccccc2n1 | 54.9%
7 | O=C1c2cccc3cccc(c23)C(=O)N1Nc1nc(N2CCOCC2)nc(N2CCN(c3ccccc3)CC2)n1 | -15.8% (active)
8 | CN(C)CCN1C(=O)c2cccc3c(-c4ccc(-c5nc6c7ccccc7c7ccccc7c6[nH]5)cc4)ccc(c23)C1=O | 108%
9 | N#CC1=C(c2ccc(Cl)cc2)Nc2c(c(-c3ccc(Cl)cc3)nn2-c2ccccc2)C12C(=O)Nc1ccc(Cl)cc12 (stereo not drawn) | 52.9%
10 | NS(=O)(=O)Oc1ccc(-c2sc3cc(O)ccc3c2C(=O)c2ccc(OCCN3CCCCC3)cc2)cc1 | 95.1%
11 | O=C(O)c1ccccc1C(=O)c1ccc(I)cc1 | 108%
12 | Cc1ccc(C(=O)Nc2ccc(CNCCN3CCNCC3)c(C(F)(F)F)c2)cc1C#Cc1cnc2cccnn12 | -83% (active)
13 | COC(=O)c1ccc2[nH]c(O)c(C(=Nc3ccc(N(C)C(=O)CN4CCN(C)CC4)cc3)c3ccc(C)cc3)c2c1 | -50.1% (active)
